Screening results deposited in PubChem by several laboratories.
Shown are actives, neighbours in structure and some others; about 4.9% of the full set was active somewhere.
Platelet DG rel = inhibitors of platelet dense granule secretion, primary screen, cell-based, MLPCN, human platelets. human platelet-rich plasma, SFLLRN dense granule ATP release, luminescence. inhibition, %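 (compounds screened at 7.5 µM in platelet-rich plasma)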. 0.22% of 300,000 active;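 active = mean replicate score, as percent of positive control, at or above 50; inconclusive = mean below 50 but at least one replicate at or above 50; inactive = mean and every replicate below 50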
MPTP inh = mitochondrial permeability transition pore inhibitors, primary screen, biochemical, isolated mouse mitochondria, absorbance; Ca2+ swelling absorbance, 30 min; inhibition, % at 10 µM; 1.4% of 360,000 active; AID 602449, 2012;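 active = inhibition of 50% or more, scaled per plate between neutral and stimulator controls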;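 also: 0% = DMSO wells given calcium and 100% = 1 mM EGTA wells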
dFosB act = activators of delta FosB homodimer, primary screen, biochemical, fluorescence polarization, TAMRA-CDK5 oligo, single point; activation, % at 25 µM; purified delta FosB; percent of positive-control signal above neutral wells; Protein FosB (Mus musculus), P13346; AID 493131, 2011; 0.99% of 340,000 active;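 active = mean activation above about 17%, with every replicate also reaching it, limit read from the data, passing the limit was not always enough; inconclusive = only one of the two conditions met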
Target sequence (P13346 whole entry, looked up): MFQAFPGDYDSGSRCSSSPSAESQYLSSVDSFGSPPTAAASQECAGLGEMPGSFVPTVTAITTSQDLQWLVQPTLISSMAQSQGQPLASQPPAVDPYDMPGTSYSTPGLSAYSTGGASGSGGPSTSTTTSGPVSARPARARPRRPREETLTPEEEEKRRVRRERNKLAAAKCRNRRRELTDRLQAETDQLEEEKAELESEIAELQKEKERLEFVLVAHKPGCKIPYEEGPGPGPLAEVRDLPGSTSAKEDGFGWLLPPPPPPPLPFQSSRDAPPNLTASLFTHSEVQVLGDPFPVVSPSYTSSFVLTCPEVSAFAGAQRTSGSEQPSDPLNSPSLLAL
HSF1 inhib = HSF1 inhibitors in luciferase reporter cells, primary screen, cell-based, NIH3T3, luminescence; NIH3T3-HGL HSE-luciferase, MG132-induced, luminescence 8 h; hits give low values; 0.77% of 300,000 active; activity change, negative = inhibition, % at 7.5 µM (by protocol);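 active = more than half of replicate wells show activity change below -50%, luminescence cut by over half; inconclusive = some wells, but at most half, below -50%; inactive = no replicate well below -50%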;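 also: luciferase reports HSF-1 transcriptional activity via heat shock element; 0% = median of DMSO wells and -100% = zero luminescence signal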
HSF1 activator = HSF-1 activators, primary screen, NIH3T3-HGL cells, MG132 stress, luminescence, single point; AID 504408, 2011; activation, % at 9 µM; NIH3T3-HGL HSF-1 luciferase reporter, 8 h; 100% = twice DMSO control signal; 1.7% of 300,000 active;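 active = mean replicate activation of at least 50% with a set share of replicates each reaching 50%; inconclusive = only one of those two conditions met; inactive = mean below 50% and too few replicates reaching it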;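 also: 0% = median of the neutral control wells and 100% = twice that signal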
HSP90 refold inh = HSP90 inhibitors, primary screen, cell lysate, luminescence; Rabbit reticulocyte lysate, luciferase refolding luminescence, 3 h; Heat shock protein HSP 90 (rabbit reticulocyte lysate; luciferase refolding); 0.91% of 290,000 active; inhibition, % at 5.6 µM;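 active = inhibition above the screen-wide mean plus 3 SD, computed separately per campaign, cut at about 16% in these data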;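 also: 0% = DMSO wells and 100% = 60 µM geldanamycin wells; inhibitors lower the luminescence because luciferase stays unfolded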
Numbers without * were called inactive; i = inactive; ? = inconclusive; . = no result shown.

SMILES | Platelet DG rel | MPTP inh | dFosB act | HSF1 inhib | HSF1 activator | HSP90 refold inh
CC(C)NC(=O)CN(C(=O)CCC(=O)Nc1nccs1)c1ccc2c(c1)OCO2 | -2 | 0 | -4 | 22 | 66* | -3
COc1ccc(S(=O)(=O)N2CCCCCC2)cc1C(=O)OCC(=O)NC(N)=O | 12 | -1 | 5 | -1 | -18 | 0
CCCNC(=O)c1onc(CSc2ccc(Cl)cc2)c1C(=O)NC(C)C | 0 | -1 | -5 | 10 | 17 | .
CCCCCCCCN1C(=O)[C@H](CC(=O)NCCCN2CCCC2=O)C[C@@]2(C(=O)OC)CC(C)(C)CC=C12 | . | -1 | . | . | . | .
O=C(N/N=C/c1ccccc1Cl)c1cccc(F)c1 | -7 | 0 | -12 | 42 | 73* | -2
COC(=O)c1ccc(N2CCN(C(C)=O)CC2)c(NC(=O)COc2ccccc2C)c1 | 2 | 0 | -4 | -64* | -72 | 8
COc1ccc(NC(=O)c2nc(S(=O)(=O)Cc3cccc(C)c3)ncc2Cl)c(OC)c1 | 15 | 0 | -9 | 171 | 204* | 1
NC(=O)c1nn(-c2ccccc2)nc1NC(=O)CN1CCCCC1 | -3 | 2 | -7 | 16 | 53* | 5
Cc1cc(C)cc(NC(=O)c2ccc(CSc3nnc(C)s3)cc2)c1 | -8 | 0 | -4 | 38 | 69* | -1
O=C(/C=C/c1cccs1)Nc1nccs1 | -2 | -1 | 1 | 11 | 47 | 4
CCN(CC)CCNC(=O)C(=O)Nc1cc2c3c(c1)CCC(=O)N3CCC2 | -6 | 2 | 0 | 8 | -2 | 3
COc1cc2c3c(c1OC)C(=O)CC3CCCC2 (stereo not given) | . | -1 | . | . | . | .
O=c1c(=NNc2ccccc2Cl)c(=O)c2ccccc12 | . | 2 | 0 | . | . | 26*
Cn1cc(C(=O)c2ccccc2)cc1-c1nc2ccccc2n1C | -1 | -1 | 3 | -27 | -40 | -1
Cc1cccc(-n2ncc3c(NCc4cccs4)ncnc32)c1 | -2 | 2 | -11 | 14 | 21 | -5
Cc1cc(C)n(-c2nc(Nc3ccccc3)nc(-n3nc(C)cc3C)n2)n1 | 11 | 3 | 5 | 0 | -6 | -1
Cc1ccc(S(=O)(=O)NCc2ccncc2)cc1 | 7 | 25 | -7 | -5 | -7 | 3
O=C(CCC1CCCNC1)c1ccccc1 (stereo not given) | 17 | . | . | -70* | -75 | -3
S=C(N/N=C/c1ccc2ncccc2c1)Nc1cccnc1 | -4 | 0 | -12 | -65* | -65 | 13
CCn1c(-c2ccccc2)c(C(=O)CCl)c2ccccc21 | -4 | 2 | -10 | 60 | 98* | -2
CC(C)CNC(=O)NC(=O)COC(=O)Cn1cnc2ccccc2c1=O | 15 | 0 | -6 | 2 | 20 | 0
CC1=C(/C=C/C(=O)O)C(C)(C)CCC1 | -1 | -1 | -7 | 28 | 65* | 5
Cc1nc(-c2ccc3c(c2)OCCCO3)cs1 | 6 | 1 | 4 | 30 | ? | 3
Cc1ccc(N=Nc2ccc(O)c3ncccc23)cc1 | -2 | 2 | -8 | 124 | 123* | 4
CCN1C[C@@H]2[C@@H]3C(=O)N(Cc4ccccc4)C(=O)[C@@H]3[C@](CC)(C(=O)OC)N2C1=NC | . | -1 | 2 | . | . | .
SMILES | Platelet DG rel | MPTP inh | dFosB act | HSF1 inhib | HSF1 activator | HSP90 refold inh
CC(C)NC(=O)N(O)C1N(Cc2ccc3c(c2)OCO3)C(=S)SC1(C)C (stereo not given) | -1 | -2 | -2 | -58* | -67 | 0
Cc1cc(=O)n(CCO)c(O)c1C#N | 13 | -1 | -4 | -1 | 10 | 9
O=C(NNC(=O)C1CCCC1)c1cc([N+](=O)[O-])cc([N+](=O)[O-])c1 | . | 0 | -4 | . | . | .
COc1cc(OC)cc(C(=O)Nc2nnc(SCC(=O)NCc3ccco3)s2)c1 | 2 | -1 | -15 | -8 | -14 | -3
COc1ccccc1C(=O)Nc1ccc2c(c1)CCCN2C(=O)c1cccs1 | 25 | 0 | -8 | 17 | 21 | 0
CCOC(=O)c1c(C)[nH]c(C(=O)OCc2ccccc2)c1C | -16 | -1 | -16 | 46 | 62* | 3
Cc1cccc(CSc2cn(CC(=O)N3CCOCC3)c3ccccc23)c1 | -21 | 1 | -1 | 46 | 76* | -2
COc1ccc(NC(=O)c2cc(C)n(Cc3cccs3)c2C)cc1 | -34 | 3 | -1 | 40 | 68* | 1
O=C(c1ccc(Cl)cc1)C(CN1CCCCC1)c1ccccc1 (stereo not given) | 1 | -1 | -3 | 86 | 107* | -1
CCCC1c2ccc(C)n2CCN1C(=O)Nc1ccc(F)cc1 (stereo not given) | 13 | 3 | -2 | -66* | -76 | 1
CCOC(=O)c1c(COc2ccccc2)oc2ccc(O)cc12 | -10 | . | . | 74 | 105* | 0
N#CC1CCN(C(=O)c2ccc3c(Cl)c4c(nc3c2)CCCC4)CC1 | -10 | 0 | -9 | 15 | 21 | -5
COc1ccc(-c2c(C#N)c(N)nc3c2CCC3)cc1 | -9 | 2 | -5 | -2 | 4 | -1
COCCn1c(C)cc(C(=O)COC(=O)c2ccc(-n3nc(C)cc3C)cc2)c1C | 2 | 1 | 1 | 14 | 60* | 3
Cc1cccc(NC(=O)Nc2cc(C)cc(C)n2)c1 | 4 | 2 | 0 | 19 | 53* | 1
COc1ccc(C(=O)N[C@H](C(=O)NCCCn2nc(C)cc2C)C(C)C)cc1 | . | 0 | -4 | . | . | .
COc1ccc(-c2nc(C#N)c(NCCc3ccccc3)o2)cc1OC | 1 | -4 | -6 | 51 | 80* | 0
Cn1ccc2c(-c3ccc4[nH]ccc4c3)cc3c(c21)C1CCC3O1 (stereo not given) | . | 1 | . | . | . | .
N/C(=N\OC(=O)Cc1ccccc1)c1ccccn1 | -3 | -3 | -4 | 3 | 15 | 0
Cc1c(C(=O)NCCSCc2ccc(Cl)cc2Cl)cccc1[N+](=O)[O-] | -1 | -12 | -2 | 15 | 6 | -4
Cc1ccccc1NC(=S)N/N=C/c1ccc(O)cc1O | 8 | 3 | 1 | 16 | 20 | -1
CCOc1ccccc1NC(=O)CCS(=O)(=O)c1cccs1 | 1 | -1 | -9 | -89* | -92 | 9
COc1ccc(N=Nc2cc(C)ccc2O)cc1 | 14 | 3 | -1 | 74 | 59* | 4
